Laboratory results from PubChem BioAssay (NCATS).
Inconclusive results are not listed. Calls of active or inactive are those of the source. Unless noted, calls come from the whole dose curve; as a rule, active = well fitted curve in the direction sought with a large enough effect; inconclusive = small, poorly fitted or top-dose-only effect, or another doubt; inactive = no such curve, though single readings can be large; an effect the other way counts as inactive or inconclusive.

Columns and labels:
[1] = target: 3',5'-cyclic-AMP phosphodiesterase 4B (Homo sapiens) (UniProt Q07343); assay: qHTS Assay for Inhibitors of PDE-IV (AID 607; active = well fitted activation curve with a large enough effect in the main read-out, with a control signal flat, not every such curve was filed as active; note: % of control where 0% means no effect)
3',5'-cyclic-AMP phosphodiesterase 4B (Homo sapiens), sequence (Q07343 whole entry, looked up): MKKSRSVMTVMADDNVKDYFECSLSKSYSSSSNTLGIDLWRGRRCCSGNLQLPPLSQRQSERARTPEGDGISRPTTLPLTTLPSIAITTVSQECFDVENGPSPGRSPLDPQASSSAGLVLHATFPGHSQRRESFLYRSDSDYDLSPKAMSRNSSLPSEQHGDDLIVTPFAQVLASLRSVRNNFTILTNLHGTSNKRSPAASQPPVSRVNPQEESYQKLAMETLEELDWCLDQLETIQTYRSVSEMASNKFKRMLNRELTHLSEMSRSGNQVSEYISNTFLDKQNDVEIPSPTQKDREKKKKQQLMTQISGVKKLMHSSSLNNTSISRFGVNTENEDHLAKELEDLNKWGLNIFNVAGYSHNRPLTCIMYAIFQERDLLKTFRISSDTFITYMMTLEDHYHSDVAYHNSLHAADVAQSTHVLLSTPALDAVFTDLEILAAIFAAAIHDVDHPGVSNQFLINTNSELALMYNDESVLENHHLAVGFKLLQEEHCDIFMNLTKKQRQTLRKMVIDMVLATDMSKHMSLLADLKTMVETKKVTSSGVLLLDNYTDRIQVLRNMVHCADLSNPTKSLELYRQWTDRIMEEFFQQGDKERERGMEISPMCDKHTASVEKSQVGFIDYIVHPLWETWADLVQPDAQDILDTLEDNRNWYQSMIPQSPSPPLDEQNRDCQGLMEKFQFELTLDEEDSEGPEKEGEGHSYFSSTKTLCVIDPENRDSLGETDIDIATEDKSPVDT
In short: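 ACTOne HEK293 cells carry a modified cAMP-gated CNG channel and express endogenous PDE4; plated 1000 cells/well, compounds up to 22.9 uM final. Membrane-potential dye fluorescence (ex 535/em 590) was read; parental cells received 10 uM forskolin + 100 uM RO 20-1724.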

[2] = target: Guanine nucleotide-binding protein G(i) subunit alpha-1 (Homo sapiens) (UniProt P63096); assay: qHTS Assay for Inhibitors of RGS12 GoLoco Motif Activity (Green Fluorophore) (AID 879);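 note: 0% = labeled peptide with Gαi1 and full inhibition = labeled peptide alone without protein; negative values mean loss of peptide binding seen as reduced polarization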
Guanine nucleotide-binding protein G(i) subunit alpha-1 (Homo sapiens), sequence (P63096 whole entry, looked up): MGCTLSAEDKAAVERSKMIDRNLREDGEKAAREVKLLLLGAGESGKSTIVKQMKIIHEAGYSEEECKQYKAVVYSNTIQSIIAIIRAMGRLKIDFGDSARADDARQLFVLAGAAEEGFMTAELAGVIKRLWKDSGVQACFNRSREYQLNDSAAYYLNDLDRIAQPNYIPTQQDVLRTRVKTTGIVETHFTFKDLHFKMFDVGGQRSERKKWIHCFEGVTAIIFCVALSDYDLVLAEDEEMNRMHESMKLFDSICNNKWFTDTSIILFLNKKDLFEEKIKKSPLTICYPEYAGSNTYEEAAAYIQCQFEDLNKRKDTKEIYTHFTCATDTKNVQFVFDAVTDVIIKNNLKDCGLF
In short: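 A drop in FITC polarization marked displacement of the FITC-tagged RGS12 GoLoco peptide (10 nM) from Gαi1 (50 nM). Compounds were incubated 10 min at room temperature in Tris pH 7.5 buffer containing 150 mM NaCl, 0.1 mM GDP and 0.05% NP40; unlabeled peptide titration served as control.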

[3] = target: Cytochrome P450 2C9 (Homo sapiens) (UniProt P11712); assay: qHTS Assay for Inhibitors and Substrates of Cytochrome P450 2C9 (AID 883); note: % is set by controls: 0 for no effect and ±100 for the full control effect; nearly all actives have a fitted effect of over 60% in size
Cytochrome P450 2C9 (Homo sapiens), sequence (P11712 whole entry, looked up): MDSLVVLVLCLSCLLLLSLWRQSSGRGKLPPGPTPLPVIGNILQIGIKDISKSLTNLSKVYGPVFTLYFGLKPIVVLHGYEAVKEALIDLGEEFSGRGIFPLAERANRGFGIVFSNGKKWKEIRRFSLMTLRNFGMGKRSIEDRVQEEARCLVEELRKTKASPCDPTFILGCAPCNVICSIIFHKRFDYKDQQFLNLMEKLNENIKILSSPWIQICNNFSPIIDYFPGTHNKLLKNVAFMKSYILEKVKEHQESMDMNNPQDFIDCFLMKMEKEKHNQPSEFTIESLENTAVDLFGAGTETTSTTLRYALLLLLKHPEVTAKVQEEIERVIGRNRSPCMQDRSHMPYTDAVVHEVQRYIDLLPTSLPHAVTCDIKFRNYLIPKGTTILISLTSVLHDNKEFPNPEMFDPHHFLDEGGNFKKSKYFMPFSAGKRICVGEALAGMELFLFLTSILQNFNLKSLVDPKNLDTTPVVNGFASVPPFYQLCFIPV
In short: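 Turnover of Luciferin-H (100uM, KM) by 10nM human CYP2C9 was measured over 60 min at 37C with NADPH regeneration; inhibitors and some substrates reduce luminescence. Data normalized to sulphaphenazole 57uM.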

[4] = target: Cytochrome P450 3A4 (Homo sapiens) (UniProt P08684); assay: qHTS Assay for Inhibitors and Substrates of Cytochrome P450 3A4 (AID 884); note: nearly all actives have a fitted effect of over 50% in size; note: potency is the fitted concentration of half-maximal effect
Cytochrome P450 3A4 (Homo sapiens), sequence (P08684 whole entry, looked up): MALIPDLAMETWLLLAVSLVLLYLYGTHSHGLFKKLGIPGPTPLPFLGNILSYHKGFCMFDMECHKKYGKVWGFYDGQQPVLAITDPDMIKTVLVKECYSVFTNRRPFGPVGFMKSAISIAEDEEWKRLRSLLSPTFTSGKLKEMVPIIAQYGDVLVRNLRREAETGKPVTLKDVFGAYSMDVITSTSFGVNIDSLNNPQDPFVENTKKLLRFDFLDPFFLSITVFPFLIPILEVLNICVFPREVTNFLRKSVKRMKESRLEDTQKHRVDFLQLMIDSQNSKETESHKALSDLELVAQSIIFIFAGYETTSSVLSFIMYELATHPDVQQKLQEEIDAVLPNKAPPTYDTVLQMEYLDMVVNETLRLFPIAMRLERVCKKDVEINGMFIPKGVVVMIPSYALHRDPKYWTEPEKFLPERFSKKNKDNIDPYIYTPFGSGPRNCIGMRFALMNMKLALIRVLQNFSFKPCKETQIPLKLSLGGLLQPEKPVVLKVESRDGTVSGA
In short: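 Luminescent readout of luciferin produced by CYP3A4 (20 nM) dealkylation of Luciferin-PPXE, 25 uM (its KM). NADPH-driven reaction ran 60 min at RT after 10 min compound preincubation; data scaled to 57 uM ketoconazole as 100% inhibition.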

[5] = qHTS Assay for Identification of Small Molecule Antagonists for NFkB Signaling Pathway (AID 895; active = well fitted inhibition curve with a large enough effect in the signal ratio, with a control signal flat, not every such curve was filed as active; the % refers to the signal ratio; note: % is set by controls: 0 for no effect and ±100 for the full control effect)
In short: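 Beta-lactamase reporter read-out (460 and 530 nm emission ratio, 405 nm excitation, 2 hrs substrate loading RT) after 5 hr stimulation with 10 pM TNF alpha in compound-treated NFkB-bla ME-180 cells in low-serum medium.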

[6] = Confirmation and Secondary Assay for Modulators of Hemoglobin Beta Chain Splicing at IVS2 654 locus (AID 910);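 note: HeLa cells stably carrying EGFP split by mutant beta-globin IVS2-654 intron; per-well total GFP intensity by laser scanning cytometry after 2-day treatment; % of control where 0% means no effect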
In short: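 Readout: per-well total peak green fluorescence (488 nm ex, 500–520 nm em) from objects 5–250 µm, reflecting correct splicing of an EGFP-654 reporter. Compounds were applied for 2 days at 37 °C to overnight-plated HeLa EGFP-654 cells; controls were DMSO and 500 nM IVS2-654 PNA.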

[7] = Cellular Toxicity (caspase-3) HepG2 (AID 654);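 note: cells exposed to compound for 16 hours before reading; 0% = DMSO alone and 100% = caspase signal from 100 µM tamoxifen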
In short: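 Caspase 3/7 activation is measured as a luminescence increase (aminoluciferin substrate) after 16 h compound exposure of human hepatocarcinoma HepG2 cells. AC50 values are Hill fits, scaled between DMSO baseline and 100 uM tamoxifen stimulation.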

[8] = Cellular Toxicity (caspase-3) Jurkat (AID 655); conditions: Jurkat caspase-3 activation, luminescence, DMSO = 0%, tamoxifen = 100%; at 92.2 µM (top of the series);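 note: cells exposed to compound for 16 h at 37 °C before reading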
In short: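 Jurkat cells (5000/well) in complete medium exposed 16 h at 37 C; caspase-3/7 activity read by Caspase-Glo luminescence after 20 min at room temperature. Normalized to DMSO and 100 uM tamoxifen; AC50 from Hill fits.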

[9] = Cellular Toxicity (caspase-3) HUV-EC-C (AID 656); note: potency is the fitted concentration of half-maximal effect
In short: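 HUV-EC-C cells (1000/well) in complete medium, compound-treated 16 h at 37 °C; caspase-3/7 activity read by Caspase-Glo 3/7 luminescence. Normalized to DMSO (basal) and 100 uM tamoxifen (100%); AC50 from Hill-equation concentration-response fits.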

[10] = Cellular Toxicity (caspase-3) SHSY5Y (AID 657)
In short: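 SH-SY5Y human neuroblastoma cells, 1500/well, exposed to compound for 16 hours at 37 °C in complete medium. Caspase-3/7 activity read by Caspase-Glo luminescence after 1 hr at room temperature, normalized to DMSO and 10 uM staurosporine; AC50 from Hill fit.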

[11] = Cellular Toxicity (caspase-3) MRC-5 (AID 659);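 note: 0% = DMSO basal and 100% = 10 µM staurosporine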
In short: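 Luminescent Caspase-Glo 3/7 read-out (1 h, room temperature) after a 16 h, 37 °C compound exposure of MRC-5 lung fibroblasts at 1500 cells/well. Concentration-response AC50 from Hill equation; 0% DMSO, 100% 10 uM staurosporine.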

[12] = Cellular Toxicity (caspase-3) Mesangial (AID 660);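 note: cells exposed to compound for 16 h before the caspase read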
In short: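 Caspase 3/7 activation measured by Caspase-Glo 3/7 luminescence (20 min, room temperature) following 16 h exposure of mesangial cells (1000/well); AC50 from Hill-equation fit, normalized to DMSO and 100 uM tamoxifen.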

[13] = Cellular Toxicity (caspase-3) SK-N-SH (AID 661);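 note: 0% = DMSO basal and 100% = 10 µM staurosporine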
In short: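 Caspase 3/7 activation was read by luminogenic substrate cleavage after 16 hour treatment of SK-N-SH cells. Signal was scaled between DMSO and 10 uM staurosporine, and concentration-response data were fitted with the Hill equation for AC50.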

[14] = Cellular Toxicity (caspase-3) H-4-II-E (AID 663);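 note: cells exposed to compound for 16 hr before readout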
In short: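 Caspase 3/7 activation measured by luminescent aminoluciferin substrate cleavage after 16 hr compound treatment of H-4-II-E cells in complete medium. Increase normalized between DMSO (basal) and 100 uM tamoxifen (100%); Hill-equation AC50 from concentration-response.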

[15] = Cellular Toxicity (caspase-3) Hek293 (AID 664);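 note: cells exposed to compound for 16 h at 37 °C before readout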
In short: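 Concentration-response qHTS: caspase 3/7 activation measured by luminescent aminoluciferin substrate cleavage after 16 h compound exposure of Hek 293 cells. AC50 from Hill equation, with DMSO as basal and 100 uM tamoxifen as 100%.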

[16] = Cellular Toxicity (caspase-3) NIH 3T3 (AID 666);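 note: 0% = DMSO basal and 100% = 100 µM tamoxifen stimulation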
In short: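 Caspase-Glo 3/7 luminescence reported caspase activation in 1000 NIH 3T3 cells/well after 16 h compound exposure at 37 C. DMSO set basal and 100 uM tamoxifen set 100% stimulation; concentration-response modeled with the Hill equation for AC50.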

[17] = Cellular Toxicity (caspase-3) Renal Proximal Tubule (AID 667);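 note: cells exposed to compound for 16 hours at 37 °C before detection; 0% = DMSO basal and 100% = 10 µM staurosporine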
In short: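 Freshly isolated primary rat kidney proximal tubule cells, 1000/well, treated 16 hr at 37 °C, then Caspase-Glo 3/7 luminescence after 1 hr. Normalized to DMSO and 10 uM staurosporine; AC50 from Hill fit.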

[18] = target: Cytochrome P450 2D6 (Homo sapiens) (UniProt P10635); assay: qHTS Assay for Inhibitors and Substrates of Cytochrome P450 2D6 (AID 891); note: potency is the fitted concentration of half-maximal effect; nearly all actives have a fitted effect of over 60% in size
Cytochrome P450 2D6 (Homo sapiens), sequence (P10635 whole entry, looked up): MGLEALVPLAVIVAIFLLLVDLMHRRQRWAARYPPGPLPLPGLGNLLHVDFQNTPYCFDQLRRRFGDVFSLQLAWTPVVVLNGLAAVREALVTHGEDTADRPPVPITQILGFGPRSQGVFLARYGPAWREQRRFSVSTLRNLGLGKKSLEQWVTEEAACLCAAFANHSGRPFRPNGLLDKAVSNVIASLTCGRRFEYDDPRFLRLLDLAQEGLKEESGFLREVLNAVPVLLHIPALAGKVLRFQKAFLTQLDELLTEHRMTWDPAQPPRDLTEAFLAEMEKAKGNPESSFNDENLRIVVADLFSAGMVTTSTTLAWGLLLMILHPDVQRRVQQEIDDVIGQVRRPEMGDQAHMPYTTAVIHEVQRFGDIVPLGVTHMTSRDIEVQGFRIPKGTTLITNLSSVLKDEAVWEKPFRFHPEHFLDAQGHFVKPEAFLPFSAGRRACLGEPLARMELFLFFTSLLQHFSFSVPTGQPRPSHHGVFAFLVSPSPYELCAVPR
In short: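 Luminescent read-out of luciferin formed by 5 nM human CYP2D6 demethylating 30 uM Luciferin-ME EGE (Km level) over 60 min at room temperature after NADPH regeneration addition. Data normalized to full inhibition by 1.43 uM quinidine.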

[19] = target: Cytochrome P450 2C19 (Homo sapiens) (UniProt P33261); assay: qHTS Assay for Inhibitors and Substrates of Cytochrome P450 2C19 (AID 899); note: nearly all actives have a fitted effect of over 60% in size; note: potency is the fitted concentration of half-maximal effect
Cytochrome P450 2C19 (Homo sapiens), sequence (P33261 whole entry, looked up): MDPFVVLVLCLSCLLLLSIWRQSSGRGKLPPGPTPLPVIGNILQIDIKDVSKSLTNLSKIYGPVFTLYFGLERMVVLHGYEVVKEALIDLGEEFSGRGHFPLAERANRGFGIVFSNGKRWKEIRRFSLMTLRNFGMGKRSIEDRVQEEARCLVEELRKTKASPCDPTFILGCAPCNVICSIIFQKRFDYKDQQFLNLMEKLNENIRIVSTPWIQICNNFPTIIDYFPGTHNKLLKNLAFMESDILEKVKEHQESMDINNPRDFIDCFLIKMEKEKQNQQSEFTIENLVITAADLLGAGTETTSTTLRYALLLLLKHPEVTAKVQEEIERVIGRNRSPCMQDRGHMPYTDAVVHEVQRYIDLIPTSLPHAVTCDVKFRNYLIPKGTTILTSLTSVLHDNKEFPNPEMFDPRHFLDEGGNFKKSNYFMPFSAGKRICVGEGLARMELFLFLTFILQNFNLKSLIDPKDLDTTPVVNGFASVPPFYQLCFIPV
In short: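 Reactions contain 5nM enzyme, 10uM Luciferin-H EGE (KM) and 50mM KPO4; compound preincubates 10 min at 37C, NADPH regeneration starts turnover for 60 min. Luminescence after detection reagent gives activity.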

[20] = target: Cytochrome P450 3A4 (Homo sapiens) (UniProt P08684); assay: qHTS Assay for Activators of Cytochrome P450 3A4 (AID 885); note: nearly all actives have a fitted effect of over 65% in size
In short: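 CYP3A4 activity: Luciferin-PPXE O-dealkylation, 25uM substrate, 200mM KPO4, RT throughout. Read-out is luciferase luminescence; higher values reflect activation.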

O=c1[nH]oc2c1CCNC2
inactive: outcome [1] | outcome [2] | outcome [3] | Potency [4] | Potency [5] | outcome [6]

CCC(C)(C)c1ccc(O)cc1
inactive: outcome [7] | caspase-3 activation [8] -1.04% | Potency [9] | outcome [10] | outcome [11] | outcome [12] | outcome [13] | outcome [14] | outcome [15] | outcome [16] | outcome [17] | Potency [4]

COc1ccc2c(c1)C13CCCC[C@@H]1C(C2)N(C)CC3 (stereo not given in full)
active: Potency [18] 3.98 µM
inactive: outcome [1]

O=c1oc2ccccc2c(O)c1Cc1c(O)c2ccccc2oc1=O
inactive: outcome [1] | outcome [6]

CCCCC/C=C\C/C=C\C/C=C\C/C=C\CCCC(=O)NCC(=O)O
inactive: outcome [1] | outcome [2]

Nc1ccccc1C(=O)O
inactive: outcome [7] | caspase-3 activation [8] -0.541% | Potency [9] | outcome [10] | outcome [11] | outcome [12] | outcome [13] | outcome [14] | outcome [15] | outcome [16] | outcome [17] | Potency [4]

Cn1c(=O)c2[nH]cnc2n(C)c1=O
inactive: Potency [19]

Nc1ccccc1
inactive: outcome [7] | caspase-3 activation [8] -1.64% | Potency [9] | outcome [10] | outcome [11] | outcome [12] | outcome [13] | outcome [14] | outcome [15] | outcome [16] | outcome [17] | Potency [4]

COc1cc(OC)c(OC)cc1C=O
inactive: outcome [7] | caspase-3 activation [8] 1.29% | Potency [9] | outcome [10] | outcome [11] | outcome [12] | outcome [13] | outcome [14] | outcome [15] | outcome [16] | outcome [17] | Potency [4] | outcome [6]

O=C1c2ccccc2C(=O)c2ccccc21
inactive: Potency [4] | outcome [6]

Clc1ccc(C(c2ccc(Cl)cc2)C(Cl)(Cl)Cl)cc1
inactive: outcome [7] | caspase-3 activation [8] 7.14% | outcome [10] | outcome [11] | outcome [12] | outcome [13] | outcome [14] | outcome [16] | outcome [17] | Potency [4] | outcome [6]
active: Potency [9] 50.1 µM

CC(C)N(CCC(C(N)=O)(c1ccccc1)c1ccccn1)C(C)C (stereo not given)
inactive: outcome [6]

c1ccc2c(c1)sc1ccccc12
inactive: Potency [4] | outcome [6]

CC(NC(C)(C)C)C(=O)c1cccc(Cl)c1 (stereo not given)
inactive: Potency [4] | outcome [6]

CN1C[C@H](C(=O)N[C@]2(C)O[C@@]3(O)[C@@H]4CCCN4C(=O)[C@H](Cc4ccccc4)N3C2=O)C=C2c3cccc4[nH]cc(c34)C[C@H]21
inactive: outcome [7] | Potency [9] | outcome [10] | outcome [11] | outcome [12] | outcome [13] | outcome [14] | outcome [15] | outcome [16] | outcome [17]

CC(C)(C)NCC(O)c1ccccc1Cl (stereo not given)
inactive: Potency [4] | outcome [6]

Cc1ncsc1CCCl
active: Potency [19] 7.94 µM

CCCCCCNC(=O)n1cc(F)c(=O)[nH]c1=O
active: Potency [4] 20 µM
inactive: outcome [20]

COP(=S)(OC)Oc1ccc(SC)c(C)c1
inactive: outcome [7] | caspase-3 activation [8] 0.672% | Potency [9] | outcome [10] | outcome [11] | outcome [12] | outcome [13] | outcome [14] | outcome [15] | outcome [16] | outcome [17] | outcome [6]

NC(=O)CS(=O)C(c1ccccc1)c1ccccc1 (stereo not given)
inactive: Potency [4] | outcome [6]

NC(=O)c1cc([N+](=O)[O-])cc([N+](=O)[O-])c1
active: Potency [4] 7.94 µM
inactive: outcome [20] | outcome [6]

Oc1ccc(Cl)cc1
inactive: outcome [7] | caspase-3 activation [8] -0.847% | Potency [9] | outcome [10] | outcome [11] | outcome [12] | outcome [13] | outcome [14] | outcome [15] | outcome [16] | outcome [17] | Potency [4] | outcome [6]

CCC1(c2ccc(N)cc2)CCC(=O)NC1=O (stereo not given)
inactive: outcome [20] | outcome [6]

CCOP(=S)(OCC)Oc1ccc2c(C)c(Cl)c(=O)oc2c1
inactive: outcome [20] | outcome [6]

COc1cc(-c2ccc(=O)[nH]n2)ccc1OC(F)F
inactive: outcome [3]

Nc1ccc(O)cc1
inactive: outcome [20]

CCOC(=O)CC(SP(=S)(OC)OC)C(=O)OCC (stereo not given)
inactive: outcome [7] | caspase-3 activation [8] -0.413% | Potency [9] | outcome [10] | outcome [11] | outcome [12] | outcome [13] | outcome [14] | outcome [15] | outcome [16] | outcome [17] | outcome [20]

C=CCc1ccc(O)c(OC)c1
inactive: outcome [20]
